# According to PubChem BioAssay AID743060 (The Scripps Research Institute Molecular Screening Center, 2013):
# Assay: inhibitors of T. brucei MetRS aminoacylation, late-stage follow-up, biochemical, radioactivity, round 1 (AID 743060)
# Details: purified enzyme, radiolabel aminoacylation, scintillation, 2 h; at 1 µM; stronger effect = higher value
row,Compound,inhibition [%]
1,CCN(CC)C(=O)C(=O)c1cn(CC(=O)N2CCCc3ccccc32)c2ccccc12,-9.56
2,CCCCn1c(CCNC(=O)c2ccc(F)cc2)nc2ccccc21,4.87
3,O=C(NCCc1nc2ccccc2[nH]1)c1ccc(Cl)cc1Cl,61.9
4,O=C(NCc1nc2ccccc2[nH]1)C1=C[C@@H](c2ccc(Br)cc2)C[C@@H](OCCCCO)O1,84.2
5,CCN(CC)C(=O)C(=O)c1cn(CC(=O)Nc2cccc(OC)c2)c2ccccc12,41.4
6,O=C(Cn1cc(C(=O)c2ccco2)c2ccccc21)Nc1cccc(C(F)(F)F)c1,45.2
7,O=C(CSc1nnc2c(n1)[nH]c1ccc(Br)cc12)NCc1ccccc1,79.8
8,Oc1c(Cl)cc(Cl)cc1CNc1nc2ccccc2[nH]1,88.3
9,O=C(Cn1cc(C(=O)c2ccccc2)c2ccccc21)Nc1cccc(C(F)(F)F)c1,22
10,O=C(CC=NOCc1ccc([N+](=O)[O-])cc1)Nc1ccc(Cl)cc1,28.6
11,CCc1ccc2c(c1)c1nnc(SCC(=O)Nc3ccc4c(c3)OCO4)nc1n2C,-1.63
12,O=C1CC(NCCc2ccccc2)C(=O)N1c1ccc(Br)cc1 (stereo not given),-6.51
13,COc1ccc(NC(=O)C2CC(=O)n3c(nc4ccccc43)N2)cc1 (stereo not given),-18.5
14,O=C(NCc1nc2ccccc2[nH]1)C1=C[C@@H](c2ccc3c(c2)OCO3)C[C@@H](OCCCCO)O1,50.4
15,CC(=O)c1ccc(N2CCN(C(=O)CCCn3c(=O)[nH]c4ccc(Br)cc4c3=O)CC2)cc1,68.1
16,COc1ccccc1NC(=O)CSc1nnc2c(n1)[nH]c1ccc(C)cc12,19.1
17,CCC(=O)c1cn(CC(=O)Nc2cccc(C(F)(F)F)c2)c2ccccc12,-3.8
18,O=C(Cn1cc(C(=O)COc2ccccc2)c2ccccc21)Nc1cccc(C(F)(F)F)c1,-5.73

row,Compound,inhibition [%]
1,C[C@H](O)[C@@H]1C(=O)N2CCc3c([nH]c4ccccc34)[C@@H]2C[C@@H]1N(C)Cc1ccc2c(c1)OCO2,1.98
2,Cc1ccc2[nH]c3nc(SCC(=O)Nc4ccc(C(F)(F)F)cc4)nnc3c2c1,21.3
3,O=C(C[C@H]1C(=O)N(Cc2ccccc2)C[C@@H]1c1ccc(Br)cc1)Nc1ccc(Br)cc1,55.7
4,CCOC(=O)N1CCC(Nc2c(Nc3ccc(F)cc3)c(=O)c2=O)CC1,28.4
5,CCN(CC)C(=O)C(=O)c1cn(CC(=O)N(CC)c2ccccc2)c2ccccc12,-3.75
6,Clc1ccc(OCCSCc2nc3ccccc3[nH]2)cc1,-2.58
7,O=C(NCCc1nc2ccccc2[nH]1)c1ccc(Cl)c(Cl)c1,74.6
8,CCN(CCc1nc2ccc(C)cc2[nH]1)C(=O)c1ccc2ncccc2c1,-4.55
9,O=C(NCc1nc2ccccc2[nH]1)C1=C[C@@H](c2csc3ccccc23)C[C@@H](OCCCCO)O1,20.6
10,O=C(NNC(=O)c1ccc(-n2cncn2)c([N+](=O)[O-])c1)c1ccc(Cl)cc1,7.36
11,O=C(Cn1cc(C(=O)C(=O)N2CCOCC2)c2ccccc21)NCc1ccccc1,-0.16
12,O=C(Cn1cc(C(=O)C2CC2)c2ccccc21)Nc1cccc(C(F)(F)F)c1,3.65
13,CC(=O)c1cn(CC(=O)Nc2cccc(C(F)(F)F)c2)c2ccccc12,20.1
14,CC(C)(C)[C@@H]1C=C(C(=O)NCc2nc3ccccc3[nH]2)O[C@H](OCc2ccc(CO)cc2)C1,30.8
15,O=C(Cn1cnc2ccccc21)Nc1cccc([N+](=O)[O-])c1,44.9
16,COc1ccc(CNC(=O)CSc2nnc3c(n2)[nH]c2ccc(F)cc23)cc1,47.5
17,COc1ccc(CCN(C(=O)c2cccc(F)c2)C2CC(=O)N(c3ccc(Br)cc3)C2=O)cc1 (stereo not given),-5.29
